# Experimental data: PubChem BioAssay (NCI)
# “And” between values parts separate entries of the source, which are not always exact repeats. Equal entries are not always repeated. The panel holds about 83,000 compounds, 20% with a hit somewhere; the sample as a whole holds those more often.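 Plates (96-well) were seeded with cells, treated with compound at one concentration, and incubated for 48 hours before percent growth was determined.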 The source made the active and inactive calls.
# Test system: SK-MEL-2 melanoma
# Assay: NCI-60 one-dose screen, 48 h (100 = growth as untreated, 0 = no growth, -100 = all killed)
# Conditions: 0.01 µM
# Protocol: Growth inhibition of the SK-MEL-2 human tumor cell line is measured as a screen for anti-cancer activity. Cells are grown in 96 well plates and exposed to the test compound for 48 hours. Compounds are tested at a single concentration, which is 10^-5 M for most compounds. The reported endpoint is percent growth (GI% or GIPRCNT), where numbers from 0 - 100% represent growth inhibition, and numbers from -100% - 0 represent cell death. For example, a value of 40 represents 60% growth inhibition. A value of 0 means no net growth occurred over the course of the experiment. A value of -40 indicates 40% of cells at the beginning of the experiment died by the end of the experiment. A value of -100 means all cells are dead at the end of the experiment.
# NCI-60 Human Tumor Cell Lines Screen was performed using the standard one-dose NCI protocol, which is described in more detail at https://dtp.cancer.gov/discovery_development/nci-60/default.htm.
# Compounds with GIPRCNT values below 10 were considered active. Activity score was based on GIPRCNT using the following formula: […]
# Score is 0 for GIPRCNT values of 100 or above, 50 for GIPRCNT values of 0, and 100 for GIPRCNT values of -100.
row,Structure (SMILES),growth
1,CC(=O)O[C@H]1C(=O)[C@@]2(C)[C@H]([C@H](OC(=O)c3ccccc3)[C@]3(O)C[C@H](OC(=O)[C@H](O)[C@@H](NC(=O)c4ccccc4)c4ccccc4)C(C)=C1C3(C)C)[C@]1(OC(C)=O)CO[C@@H]1C[C@@H]2O,72.5% (inactive)

# Same assay, conditions: 2.5 µM
row,Structure (SMILES),growth
1,CC(=O)O[C@H]1C(=O)[C@@]2(C)[C@H]([C@H](OC(=O)c3ccccc3)[C@]3(O)C[C@H](OC(=O)[C@H](O)[C@@H](NC(=O)c4ccccc4)c4ccccc4)C(C)=C1C3(C)C)[C@]1(OC(C)=O)CO[C@@H]1C[C@@H]2O,3.85% (active)

# Same assay, conditions: 5 µM
row,Structure (SMILES),growth
1,CC(=O)O[C@H]1C(=O)[C@@]2(C)[C@H]([C@H](OC(=O)c3ccccc3)[C@]3(O)C[C@H](OC(=O)[C@H](O)[C@@H](NC(=O)c4ccccc4)c4ccccc4)C(C)=C1C3(C)C)[C@]1(OC(C)=O)CO[C@@H]1C[C@@H]2O,21.3% (inactive)

# Same assay, conditions: 10 µM
row,Structure (SMILES),growth
1,Cn1ncc2cc3c(Nc4ccc(Cl)cc4)cccc3nc21,99.4% (inactive)
2,CCOC(=O)[C@]1(Br)CC[C@@]1(Br)C(=O)OCC,91.7% (inactive)
3,ClCCn1c(CCl)nc2ccc(Cl)cc21,-56% (active)
4,N#CC(=C1C=CC(=NO)C=C1)c1ccccc1,41.1% (inactive)
5,Cc1cc(C)c(N2C(=O)CC(Sc3ccccc3N)C2=O)c(C)c1 (stereo not given),88.5% (inactive)
6,CC1CCC2(C(=O)O)CCC3(C)C(=CCC4C5(C)CC(O)C(O)C(C)(CO)C5C(O)CC43C)C2C1C (stereo not given),104% (inactive)
7,O=c1[nH]cc(/C=N\Nc2ccccc2)c(=O)[nH]1,46.1% (inactive)
8,S=P(N1CC1)(N1CC1)N1CC1,116% (inactive) and 93.3% (inactive)
9,C=C1N(C)c2ccc(Cl)cc2C1(C)C,101% (inactive)
10,Nc1nc(N)c2cc(Sc3ccc4ccccc4c3)ccc2n1,75.3% (inactive)
11,Cc1cc(O)c2c(c1O)C(=O)C13C(=C2O)C(=O)C2C(O)C1C1C(O)C3C(=O)C3=C(O)c4c(O)cc(C)c(O)c4C(=O)C321 (stereo not given),-6.64% (active)
12,COc1ccc2oc(-c3ccc(Cl)cc3)c(N3CCN(C)CC3)c2c1,-15.9% (active)
13,Cc1c(-c2ccccc2)[nH]c2ccccc12,115% (inactive)
14,O=C1c2cccc3cc([N+](=O)[O-])cc(c23)C(=O)N1CCN1CCCC1,4.73% (active)
15,O=Nc1ccc(Nc2ccccc2)cc1,109% (inactive)
16,O=C1C=CC(=O)N1c1ccc(N2C(=O)C=CC2=O)cc1,108% (inactive)
17,CC(=O)O[C@H]1C(=O)[C@@]2(C)[C@H]([C@H](OC(=O)c3ccccc3)[C@]3(O)C[C@H](OC(=O)[C@H](O)[C@@H](NC(=O)c4ccccc4)c4ccccc4)C(C)=C1C3(C)C)[C@]1(OC(C)=O)CO[C@@H]1C[C@@H]2O,25.7% (inactive) and 32% (inactive)
18,CC[C@@]1(OC(=O)CN(C)C)C(=O)OCc2c1cc1n(c2=O)Cc2cc3c(N)cccc3nc2-1,-17.4% (active)

row,Structure (SMILES),growth
1,O=C1C(Cl)=C(Cl)C(Cl)(Cl)C(Cl)C1(Cl)Cl (stereo not given),100% (inactive)
2,S=C1SCN(CCc2ccccc2)CN1CCc1ccccc1,105% (inactive)
3,O=C(NC(=S)Nc1ccccn1)c1ccccc1,127% (inactive)
4,O=[N+]([O-])c1cc(S(=O)(=O)Nc2ccccc2)ccc1Cl,93.3% (inactive)
5,COc1ccc2c(c1)[nH]c1c(/C=C/c3ccccc3)nccc12,89.5% (inactive)
6,Cn1c2nc3ccccc3c-2nc2ccccc21,113% (inactive) and 112% (inactive)
7,O=S(=O)(c1cc(Cl)ccc1O)c1cc(Cl)ccc1O,64% (inactive)
8,COc1cc(N)ccc1Nc1c2ccccc2nc2ccccc12,109% (inactive)
9,CN(CC(=O)O)c1ccc(/C=C/c2ccnc3ccccc23)cc1,89% (inactive)
10,Cc1cc(N=C2C=CC(=[N+](C)C)C=C2)c(N)cc1N,106% (inactive)
11,COc1ccc(N)c2c1C(=O)c1ccccc1C2=O,99.5% (inactive)
12,N#C/C(=C/N1C(=O)/C(=C/c2ccc([N+](=O)[O-])cc2)SC1=S)c1nc2ccccc2s1,94.4% (inactive)
13,O=C(O)c1ccccc1.[Ag],122% (inactive)
14,CCC(=O)Oc1ccc(/C=N/NC(N)=S)nc1,53.2% (inactive)
15,COc1cccc(C(c2cc3c(cc2O)OCO3)N2CCOCC2)c1OC (stereo not given),101% (inactive)
16,CN(C)c1ccc(/C=C/c2ccnc3ccccc23)cc1N,67.5% (inactive)
17,NCc1c(O)ccc2ccccc12,98.2% (inactive)
18,CN(C)CCNc1cccc2sc3ccc(O)cc3c(=O)c12,64% (inactive)

# Same assay, conditions: 100 µM
row,Structure (SMILES),growth
1,S=P(N1CC1)(N1CC1)N1CC1,113% (inactive)
